{"source": "PubChem BioAssay AID1259343", "about": "(VanderVen Lab, College of Veterinary Medicine, Cornell …, 2017)", "note": "About 2,900 (47%) of roughly 6,200 compounds were called active. Cut-off read from the data, not from the text of the source: active = inhibition above about 50%; inactive = the rest. The set was probably picked from earlier hits. The list shows a part of the results."}
{"experiment": "Mycobacterium tuberculosis growth inhibition, primary screen (AID 1259343)", "conditions": "inhibition: at 10 µM, hits give high values; outcome: 10 uM"}
{"smiles": "O=C(Cc1cc(-c2ccc(F)cc2F)on1)NCCCc1ccccc1", "inhibition": "54% (active)"}
{"smiles": "Cc1csc(C(C#N)=Cc2cccc(O)c2)n1", "inhibition": "88.7% (active)"}
{"smiles": "C=C(C)CSc1n[nH]c(=S)s1", "inhibition": "58.8% (active)"}
{"smiles": "CCCCCCc1ccc(C(=O)Nc2ccc(-n3nc(OC)nc3-c3ccc4c(c3)OCO4)cc2)cc1", "inhibition": "56.7% (active)"}
{"smiles": "COc1ccc(-c2cc(C(=O)NN=Cc3ccc(Br)cc3)[nH]n2)cc1", "inhibition": "36.8% (inactive)"}
{"smiles": "N#Cc1cccc(COc2ccc(NC(=O)C3CCCO3)cc2F)c1", "note": "(configuration not stated)", "inhibition": "91.9% (active)"}
{"smiles": "Cc1cccc(-c2ccc(NC(=O)C3CCN(C(=O)c4cnsn4)CC3)cc2)c1", "inhibition": "91.7% (active)"}
{"smiles": "CCC(=O)c1ccc(-c2ccc(Br)cc2F)cc1", "inhibition": "29% (inactive)"}
{"smiles": "CC(=O)NCc1ccc(-c2nc(CCc3ccccc3)sc2C)s1", "inhibition": "28% (inactive)"}
{"smiles": "O=C(Nc1ncc(Cl)s1)c1ccc(Cl)cn1", "inhibition": "81.3% (active)"}
{"smiles": "Cc1cc(=O)[nH]c(-n2nc(C3CC3)cc2NC(=O)c2cc3ccccc3o2)n1", "inhibition": "-20.2% (inactive)"}
{"smiles": "CN(C)P(=Nc1ccc([N+](=O)[O-])cc1Br)(N(C)C)C(C)(C)C", "inhibition": "11% (inactive)"}
{"smiles": "O=C(Cc1cc(-c2cc3ccccc3o2)on1)NCc1ccncc1", "inhibition": "75.1% (active)"}
{"smiles": "NS(=O)(=O)N1CCC(C(=O)Nc2ccc(-c3ccccc3)cc2F)CC1", "inhibition": "-3.6% (inactive)"}
{"smiles": "c1ccc(-c2nnc(NC3CCCCC3)s2)cc1", "inhibition": "28.9% (inactive)"}
{"smiles": "Cc1cccc(Cn2nc(-c3ccc(Br)cc3)ccc2=O)c1", "inhibition": "24.7% (inactive)"}
{"smiles": "COc1ccc(OCCCOc2ccc([N+](=O)[O-])cc2Cl)cc1", "inhibition": "37.7% (inactive)"}
{"smiles": "O=[N+]([O-])c1cc(Cl)ccc1NS(=O)(=O)c1cccc(C(F)(F)F)c1", "inhibition": "-1.17% (inactive)"}
{"smiles": "COc1ccc(-c2coc3cc(O)cc(O)c3c2=O)cc1", "inhibition": "88.5% (active)"}
{"smiles": "CCC(Sc1ncnc2c1nnn2-c1ccc(F)cc1)C(=O)OC", "note": "(configuration not stated)", "inhibition": "42.6% (inactive)"}
{"smiles": "CC(C)Oc1ccc(CNC(=O)c2ccco2)cc1F", "inhibition": "99.8% (active)"}
{"smiles": "CCC(=O)c1cccc(-c2ccc(NC(C)=O)cc2)c1", "inhibition": "78.7% (active)"}
{"smiles": "O=C(NC(c1ccccc1)c1ccc2ccccc2n1)C1CCN(Cc2ccc(Oc3ccccc3)cc2)CC1", "note": "(configuration not stated)", "inhibition": "56.5% (active)"}
{"smiles": "O=C(N/N=C(\\CC(=O)c1cccs1)C(F)(F)F)c1cccc(Br)c1", "inhibition": "103% (active)"}
{"smiles": "Cc1ccc(OCc2cc(C(=O)NCc3cc4ccccc4[nH]3)no2)cc1C", "inhibition": "24.7% (inactive)"}
{"smiles": "Fc1ccccc1-n1cc(-c2ccnc(NC3CCC3)n2)cn1", "inhibition": "20.1% (inactive)"}
{"smiles": "Clc1ccc(-c2noc(CN3CCN(c4ncnc5ccccc45)CC3)n2)cc1", "inhibition": "71.1% (active)"}
{"smiles": "Cc1ccc(S(=O)(=O)N=[N+]([O-])C2([N+](=O)[O-])COC(C)OC2)cc1", "note": "(configuration not stated)", "inhibition": "102% (active)"}
{"smiles": "COc1ccc(/C=N\\n2c(-c3ccc(Cl)cc3)csc2=N)cc1", "inhibition": "38.1% (inactive)"}
{"smiles": "COc1ccccc1-c1noc2nc(OCc3ccccc3)ccc12", "inhibition": "95.3% (active)"}
{"smiles": "CCCCCCCCNC(=O)c1ccc(Br)o1", "inhibition": "74.9% (active)"}
{"smiles": "O=C(C=Cc1ccco1)NC1CCCC1", "inhibition": "25.8% (inactive)"}
{"smiles": "N#Cc1ccc(COc2ccc(Br)cc2Br)cc1", "inhibition": "1.7% (inactive)"}
{"smiles": "O=C(Cc1cccc(F)c1)NCc1ccc(Cl)s1", "inhibition": "64.5% (active)"}
{"smiles": "CCCOC(=O)COc1ccc2c(oc(=O)c3ccccc32)c1C", "inhibition": "84% (active)"}
{"smiles": "CCOC(=O)c1cnc(SCc2ccc(Cl)cc2)nc1N", "inhibition": "89.2% (active)"}
{"smiles": "O=C(c1cccs1)c1coc2ccc(Cl)cc2c1=O", "inhibition": "43.6% (inactive)"}
{"smiles": "C(=Nn1c(-c2ccco2)csc1=NC1CCCCC1)c1ccccn1", "inhibition": "-7.16% (inactive)"}
{"smiles": "COc1ccc(C2c3cccn3CCN2C(=O)Nc2cccs2)cc1", "note": "(configuration not stated)", "inhibition": "-1.32% (inactive)"}
{"smiles": "Cn1cccc1C1CCCCCN1C(=O)c1ccc(NC2CC2)nc1", "note": "(configuration not stated)", "inhibition": "-11.4% (inactive)"}
{"smiles": "COc1ccc(NC(=O)CNS(=O)(=O)c2cnn(C)c2)cc1Cl", "inhibition": "85.8% (active)"}
{"smiles": "Cc1cc(C(C)(C)C)cc(C)c1CCNS(=O)(=O)N(C)C", "inhibition": "27.1% (inactive)"}
{"smiles": "COc1cccc(-c2ccc(CNC(=O)c3n[nH]c(=O)[nH]3)cc2)c1", "inhibition": "76.1% (active)"}
{"smiles": "N#CC(C#N)=C(C=Cc1ccc(OC(F)F)cc1)C1CC1", "inhibition": "-8.38% (inactive)"}
{"smiles": "Cc1cc(=O)[nH]c(-n2nc(C)cc2NC(=O)c2ccco2)n1", "inhibition": "101% (active)"}
{"smiles": "O=C(Nc1cccc(-c2cccc(Cl)c2)c1)C1CCN(C(=O)C2CC=CCC2)CC1", "note": "(configuration not stated)", "inhibition": "81.6% (active)"}
{"smiles": "CC(C)c1nc2c(c(=O)c3ccccc3n2C)c(=O)n1-c1ccccc1", "inhibition": "-10.5% (inactive)"}
{"smiles": "c1ccc(N2CCN(c3ccccn3)CC2)cc1", "inhibition": "61.2% (active)"}
{"smiles": "Nc1ncc(Cc2ccc(Cl)cc2F)s1", "inhibition": "35.3% (inactive)"}
{"smiles": "Cc1nc2ccccn2c1C(=O)OCc1cc(-c2ccco2)on1", "inhibition": "33.3% (inactive)"}
{"smiles": "O=S(=O)(Nc1ccc(Cl)c(Cl)c1)c1cccs1", "inhibition": "20.9% (inactive)"}
{"smiles": "O=c1[nH]cc(CNCc2ccccc2)c(=O)[nH]1", "inhibition": "101% (active)"}
{"smiles": "CCCCCCn1c(N2CCN(c3ccccc3)CC2)nc2c1c(=O)n(C)c(=O)n2C", "inhibition": "81.9% (active)"}
{"smiles": "COC(=O)CC(=O)N1CCC(Cc2ccc(-c3ccccc3)cc2)CC1", "inhibition": "87% (active)"}
{"smiles": "O=C1CCC2(CCCO2)CCN1Cc1ccc(C(F)(F)F)nc1", "note": "(configuration not stated)", "inhibition": "-2.37% (inactive)"}
{"smiles": "O=C1CCC(C(=O)Nc2ccc(F)c(-n3cccc3)c2)CN1", "note": "(configuration not stated)", "inhibition": "68.1% (active)"}
{"smiles": "CCC(=O)N(c1nnc(SCC(=O)c2cc(C)n(-c3cc(C)on3)c2C)s1)C1CC1", "inhibition": "72.7% (active)"}
{"smiles": "O=C(CSc1nnc(SCC(=O)NC2CCCC2)s1)NC1CCCC1", "inhibition": "-2.28% (inactive)"}
{"smiles": "CC1CCCC(C)C1NC(=O)Nc1nncc(-c2ccccc2)n1", "note": "(configuration not stated)", "inhibition": "21.4% (inactive)"}
{"smiles": "CCOC(=O)N1CCC(NS(=O)(=O)CCCOc2ccc(F)cc2)CC1", "inhibition": "45% (inactive)"}
{"smiles": "COc1ccc(CN(C(=O)Nc2cccc(Cl)c2)C2CC2)cc1", "inhibition": "-5.25% (inactive)"}
{"smiles": "Cc1cc(=O)[nH]c(-n2nc(C3CC3)cc2NC(=O)c2cccc3ccccc23)n1", "inhibition": "99.8% (active)"}
{"smiles": "NC(=O)c1ccccc1OCc1csc(COc2ccc(F)cc2)n1", "inhibition": "15.8% (inactive)"}
{"smiles": "O=S(=O)(C1=Cc2ccccc2CC1)N1CCC2CCCCC2C1", "note": "(configuration not stated)", "inhibition": "21.1% (inactive)"}
{"smiles": "CC(NCc1cc(=O)n2cc(Br)ccc2n1)c1cc(F)c(Cl)cc1Cl", "note": "(configuration not stated)", "inhibition": "27.6% (inactive)"}
{"smiles": "CN1CCc2c(sc(NC(=O)c3ccc(F)cc3)c2-c2nc3ccccc3s2)C1", "inhibition": "31.8% (inactive)"}
{"smiles": "COc1ccc(-c2cc(C(=O)O)sc2C)cc1", "inhibition": "67.1% (active)"}
{"smiles": "CCCc1ccc(C(O)c2ncc(-c3cccc(F)c3)[nH]2)cc1", "note": "(configuration not stated)", "inhibition": "35.4% (inactive)"}
{"smiles": "CC(C)=CCCC(C)[C@@H]1CC[C@]2(C)C3=C(CC[C@@]12C)C1(C)CC[C@H](O)C(C)(C)C1CC3", "note": "(some centres not stated)", "inhibition": "49.1% (inactive)"}
{"smiles": "Clc1cccc(C2CCN(Cc3nc(COc4ccccc4)no3)C2)c1", "note": "(configuration not stated)", "inhibition": "92.9% (active)"}
{"smiles": "Cc1ccc(/C(N)=N\\OC(=O)CCc2ccccc2)cc1", "inhibition": "29.4% (inactive)"}
{"smiles": "N#Cc1cccc(OCc2noc(-c3ccsc3)n2)c1", "inhibition": "34.2% (inactive)"}
{"smiles": "CN(C)c1cc(C(=O)NCc2ccc(Cl)s2)ccn1", "inhibition": "-1.2% (inactive)"}
{"smiles": "O=C(NNC(=O)C1C2C=CC(C2)C1C(=O)O)c1ccc(OC2CCCC2)cc1", "note": "(configuration not stated)", "inhibition": "97.7% (active)"}
{"smiles": "O=C(CN1CCCCCC1)Nc1ccc(C(F)(F)F)cc1", "inhibition": "71.2% (active)"}
{"smiles": "FC(F)(F)c1ccc(NCc2csc(-c3ccco3)n2)cc1", "inhibition": "89.6% (active)"}
{"smiles": "COc1cncc(-c2ccc(NC(C)=O)cc2)c1", "inhibition": "85% (active)"}
{"smiles": "C=CCSc1nn2c(=O)c3ccccc3nc2s1", "inhibition": "97.6% (active)"}
{"smiles": "N#Cc1ccc(OS(=O)(=O)c2cccs2)cc1", "inhibition": "51.7% (active)"}
{"smiles": "O=C(CSc1nnc2ccccn12)Nc1c(Cl)c(Cl)cc(Cl)c1Cl", "inhibition": "-1.75% (inactive)"}
{"smiles": "CCCc1cc(=O)[nH]c(-n2nc(C)cc2NC(=O)c2cc(OCC)c(OCC)c(OCC)c2)n1", "inhibition": "100% (active)"}
{"smiles": "COc1cccc(C(=O)CSc2nnc(NC(=O)c3cccc(Cl)c3)s2)c1", "inhibition": "55.3% (active)"}
{"smiles": "CC(=NNC(N)=S)c1ccc2c(c1)OCCO2", "inhibition": "69% (active)"}
{"smiles": "CN(Cc1ccsc1)C(=O)CCc1nnc(CCCc2ccccc2)o1", "inhibition": "inactive"}
{"smiles": "O=C1N=C2OC=C(C(=O)Nc3ccc(-n4cccn4)cc3)N2CCN1", "inhibition": "60.6% (active)"}
{"smiles": "N#Cc1cccc(OCCN2CCCc3cc(F)ccc32)c1", "inhibition": "36.8% (inactive)"}
{"smiles": "O=C(c1ccc(C(F)(F)F)c(F)c1)N1CCC(Cc2ccc(F)cc2)CC1", "inhibition": "87% (active)"}
{"smiles": "N#CC(C#N)=NNc1ccc(SC(F)F)cc1", "inhibition": "82.4% (active)"}
{"smiles": "Clc1ccccc1Cc1noc(CN2CCN(Cc3ccccc3)CC2)n1", "inhibition": "51.2% (active)"}
{"smiles": "CCCc1cc(=O)[nH]c(-n2nc(C)cc2NC(=O)c2ccc(OC)c(OC)c2)n1", "inhibition": "102% (active)"}
{"smiles": "CCOc1ccc(OCCOCCOc2ccccc2)cc1", "inhibition": "92.7% (active)"}
{"smiles": "Cc1cc(C)cc(CN2CCC(CCc3ccc(C(F)(F)F)cc3)CC2)c1", "inhibition": "-22.4% (inactive)"}
{"smiles": "CC(Oc1ccc(C(N)=O)cc1)C(=O)c1ccc(Br)cc1", "note": "(configuration not stated)", "inhibition": "71.9% (active)"}
{"smiles": "CCCn1cc(CNC(=O)c2ccc(Cl)cn2)cn1", "inhibition": "-32.2% (inactive)"}
{"smiles": "CCOC(=O)c1ccc(NC(=O)CN2CCOC(C)C2)cc1", "note": "(configuration not stated)", "inhibition": "92% (active)"}
{"smiles": "CN(Cc1ccco1)C(=O)c1sc2cc(F)ccc2c1Cl", "inhibition": "20.1% (inactive)"}
{"smiles": "O=C(NN1CCOCC1)c1ccc(Oc2ccc(F)cc2)cc1", "inhibition": "89.4% (active)"}
{"smiles": "O=C(O)c1cc(O)c2c(c1)C(=O)c1cc(O)cc(O)c1C2=O", "inhibition": "91.8% (active)"}
{"smiles": "Cc1cc2cc(CNC(=S)Nc3ccccc3)ccc2n1C", "inhibition": "49.3% (inactive)"}
{"smiles": "CCc1c(C)nc(-n2nc(C)cc2NC(=O)c2cccc3ccccc23)[nH]c1=O", "inhibition": "100% (active)"}
{"smiles": "Brc1cc(CNc2cccnc2N2CCCC2)cs1", "inhibition": "21.1% (inactive)"}
{"smiles": "C=CCN(CC(O)COc1ccccc1)CC1CC(c2ccccc2)=NO1", "note": "(configuration not stated)", "inhibition": "20.8% (inactive)"}
{"smiles": "OC(c1cc(C(F)(F)F)nc2c(C(F)(F)F)cccc12)C1CCCCN1", "note": "(configuration not stated)", "inhibition": "78.8% (active)"}
{"smiles": "CC(C(=O)Nc1ccc(C#N)cc1)N1CC=C(c2ccccc2)CC1", "note": "(configuration not stated)", "inhibition": "49.1% (inactive)"}
{"smiles": "CCCCCCCSc1nnc2[nH]c(=O)cc(N)n12", "inhibition": "inactive"}
{"smiles": "CCCc1cc(C(=O)N2C[C@H]3CC=C(C)C[C@H]3C2)ccn1", "inhibition": "76% (active)"}
{"smiles": "CCc1ccc(C(CNC(=O)Cc2ccc(C(F)(F)F)cc2)N(C)C)cc1", "note": "(configuration not stated)", "inhibition": "19.9% (inactive)"}
